Test [1] has as its target Serine/threonine-protein kinase PLK3 (Homo sapiens) (UniProt Q9H4B4). The conditions noted are these: at 1 µM.
Test [2] shares this target. The conditions noted are these: at 10 µM.
Test [3] has as its target T1, cAMP-dependent protein kinase catalytic subunit PRKX (Homo sapiens) (UniProt P51817).
T1 sequence (whole entry): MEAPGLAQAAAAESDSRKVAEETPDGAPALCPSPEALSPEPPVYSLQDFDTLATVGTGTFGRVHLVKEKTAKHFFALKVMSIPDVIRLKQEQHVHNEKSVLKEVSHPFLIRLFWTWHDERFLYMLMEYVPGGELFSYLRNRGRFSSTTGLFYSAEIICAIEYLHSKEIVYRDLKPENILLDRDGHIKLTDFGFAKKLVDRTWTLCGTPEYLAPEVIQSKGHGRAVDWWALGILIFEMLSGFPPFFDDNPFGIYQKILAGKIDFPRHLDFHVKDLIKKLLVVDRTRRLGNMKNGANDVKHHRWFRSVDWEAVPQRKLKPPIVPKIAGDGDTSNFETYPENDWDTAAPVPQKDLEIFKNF
The settings on record: at 1 µM.

In test [4] the target is T1, cAMP-dependent protein kinase catalytic subunit PRKX (Homo sapiens). The settings on record: at 10 µM.
Test [5] has as its target Protein-tyrosine kinase 2-beta (Homo sapiens) (UniProt Q14289). The conditions noted are these: at 1 µM.
For test [6] the target is unchanged. The conditions noted are these: at 10 µM.
Test [7] concerns the target Receptor-interacting serine/threonine-protein kinase 2 (Homo sapiens) (UniProt O43353). The conditions noted are these: at 1 µM.
Test [8] shares this target. The conditions noted are these: at 10 µM.
Test [9] has as its target Rho-associated protein kinase 1 (Homo sapiens) (UniProt Q13464). The conditions noted are these: at 1 µM.
For test [10] the target is unchanged. The conditions noted are these: at 10 µM.

The text below walks through data of ChEMBL document CHEMBL2218924, “A broad activity screen in support of a chemogenomic map for kinase signalling research and drug discovery” (Biochem J, 2013).

The residual activity is the signal under treatment as a percentage of the control signal.

Rho-associated protein kinase 1 (Homo sapiens), sequence (Q13464 2-1354 limits assumed): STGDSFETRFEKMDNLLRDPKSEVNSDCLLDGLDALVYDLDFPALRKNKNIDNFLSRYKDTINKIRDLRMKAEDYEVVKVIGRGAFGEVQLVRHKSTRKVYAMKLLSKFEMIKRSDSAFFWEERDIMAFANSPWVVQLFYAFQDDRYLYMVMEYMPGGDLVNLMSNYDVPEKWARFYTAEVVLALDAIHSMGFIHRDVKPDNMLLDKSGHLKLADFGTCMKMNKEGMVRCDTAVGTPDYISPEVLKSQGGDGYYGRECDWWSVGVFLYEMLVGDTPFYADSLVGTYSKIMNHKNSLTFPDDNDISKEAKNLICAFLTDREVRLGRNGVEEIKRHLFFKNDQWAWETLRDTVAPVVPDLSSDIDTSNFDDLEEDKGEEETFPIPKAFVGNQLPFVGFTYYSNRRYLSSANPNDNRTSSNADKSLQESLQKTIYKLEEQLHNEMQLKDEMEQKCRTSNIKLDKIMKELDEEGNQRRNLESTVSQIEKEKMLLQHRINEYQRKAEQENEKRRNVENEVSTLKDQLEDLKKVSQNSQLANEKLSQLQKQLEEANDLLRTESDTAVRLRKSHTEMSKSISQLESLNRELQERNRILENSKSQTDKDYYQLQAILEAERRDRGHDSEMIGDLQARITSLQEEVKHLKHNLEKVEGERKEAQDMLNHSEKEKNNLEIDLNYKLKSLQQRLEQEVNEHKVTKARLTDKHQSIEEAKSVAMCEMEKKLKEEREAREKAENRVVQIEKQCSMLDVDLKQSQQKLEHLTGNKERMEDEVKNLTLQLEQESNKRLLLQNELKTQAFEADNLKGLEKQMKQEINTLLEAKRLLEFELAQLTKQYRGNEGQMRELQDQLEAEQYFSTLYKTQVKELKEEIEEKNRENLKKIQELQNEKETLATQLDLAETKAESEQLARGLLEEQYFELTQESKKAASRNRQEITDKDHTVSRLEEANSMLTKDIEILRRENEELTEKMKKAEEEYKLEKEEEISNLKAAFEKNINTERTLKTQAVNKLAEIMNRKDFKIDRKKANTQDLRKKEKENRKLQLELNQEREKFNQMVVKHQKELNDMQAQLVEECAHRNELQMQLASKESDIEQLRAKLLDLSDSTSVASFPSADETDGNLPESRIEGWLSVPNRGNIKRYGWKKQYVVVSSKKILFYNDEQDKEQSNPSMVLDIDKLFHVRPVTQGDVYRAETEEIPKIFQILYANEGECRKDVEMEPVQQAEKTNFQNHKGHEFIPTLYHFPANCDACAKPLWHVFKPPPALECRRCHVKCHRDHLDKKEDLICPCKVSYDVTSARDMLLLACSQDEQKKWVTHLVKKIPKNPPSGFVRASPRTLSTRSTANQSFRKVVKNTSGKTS
Serine/threonine-protein kinase PLK3 (Homo sapiens), sequence (Q9H4B4 whole entry, looked up): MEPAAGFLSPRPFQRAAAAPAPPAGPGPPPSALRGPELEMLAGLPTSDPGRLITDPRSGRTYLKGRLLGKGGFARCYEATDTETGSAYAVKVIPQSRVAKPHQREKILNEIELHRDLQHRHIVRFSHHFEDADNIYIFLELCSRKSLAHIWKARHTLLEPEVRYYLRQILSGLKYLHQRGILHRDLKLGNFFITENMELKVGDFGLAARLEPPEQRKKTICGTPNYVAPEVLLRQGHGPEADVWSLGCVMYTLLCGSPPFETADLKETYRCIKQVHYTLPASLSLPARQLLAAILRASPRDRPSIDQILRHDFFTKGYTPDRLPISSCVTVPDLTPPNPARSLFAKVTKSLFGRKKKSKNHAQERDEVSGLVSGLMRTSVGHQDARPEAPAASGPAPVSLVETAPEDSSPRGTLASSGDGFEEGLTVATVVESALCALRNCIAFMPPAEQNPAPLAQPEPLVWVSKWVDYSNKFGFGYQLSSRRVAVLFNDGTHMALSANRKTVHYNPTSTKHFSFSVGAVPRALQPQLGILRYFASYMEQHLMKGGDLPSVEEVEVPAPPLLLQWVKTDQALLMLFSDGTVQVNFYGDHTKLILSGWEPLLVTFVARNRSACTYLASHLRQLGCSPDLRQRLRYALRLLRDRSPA
Protein-tyrosine kinase 2-beta (Homo sapiens), sequence (Q14289 whole entry, looked up): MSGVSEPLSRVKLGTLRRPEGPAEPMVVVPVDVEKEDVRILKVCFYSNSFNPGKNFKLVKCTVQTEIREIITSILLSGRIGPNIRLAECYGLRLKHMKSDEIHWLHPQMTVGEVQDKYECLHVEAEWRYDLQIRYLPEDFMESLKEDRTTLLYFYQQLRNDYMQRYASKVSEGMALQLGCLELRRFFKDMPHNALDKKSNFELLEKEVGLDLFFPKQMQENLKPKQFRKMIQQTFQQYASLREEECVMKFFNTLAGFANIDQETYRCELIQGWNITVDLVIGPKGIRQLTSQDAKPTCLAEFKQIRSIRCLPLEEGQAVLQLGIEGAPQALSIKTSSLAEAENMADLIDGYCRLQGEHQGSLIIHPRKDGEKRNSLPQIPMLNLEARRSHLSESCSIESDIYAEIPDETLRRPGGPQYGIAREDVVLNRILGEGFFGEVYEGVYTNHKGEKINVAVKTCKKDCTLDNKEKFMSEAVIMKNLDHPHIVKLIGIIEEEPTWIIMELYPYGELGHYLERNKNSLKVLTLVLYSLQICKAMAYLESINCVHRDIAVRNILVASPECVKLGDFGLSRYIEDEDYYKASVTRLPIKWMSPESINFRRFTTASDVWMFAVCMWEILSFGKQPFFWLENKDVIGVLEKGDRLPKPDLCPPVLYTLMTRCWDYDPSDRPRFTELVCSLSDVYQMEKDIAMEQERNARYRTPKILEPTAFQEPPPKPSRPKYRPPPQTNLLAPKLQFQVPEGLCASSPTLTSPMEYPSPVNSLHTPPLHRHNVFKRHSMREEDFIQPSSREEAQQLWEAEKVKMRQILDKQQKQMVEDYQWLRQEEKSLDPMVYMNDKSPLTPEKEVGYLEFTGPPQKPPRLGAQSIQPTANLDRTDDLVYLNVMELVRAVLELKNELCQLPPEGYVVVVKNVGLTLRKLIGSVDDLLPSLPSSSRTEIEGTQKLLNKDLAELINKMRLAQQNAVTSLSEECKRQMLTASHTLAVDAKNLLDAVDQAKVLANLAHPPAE
Receptor-interacting serine/threonine-protein kinase 2 (Homo sapiens), sequence (O43353 whole entry): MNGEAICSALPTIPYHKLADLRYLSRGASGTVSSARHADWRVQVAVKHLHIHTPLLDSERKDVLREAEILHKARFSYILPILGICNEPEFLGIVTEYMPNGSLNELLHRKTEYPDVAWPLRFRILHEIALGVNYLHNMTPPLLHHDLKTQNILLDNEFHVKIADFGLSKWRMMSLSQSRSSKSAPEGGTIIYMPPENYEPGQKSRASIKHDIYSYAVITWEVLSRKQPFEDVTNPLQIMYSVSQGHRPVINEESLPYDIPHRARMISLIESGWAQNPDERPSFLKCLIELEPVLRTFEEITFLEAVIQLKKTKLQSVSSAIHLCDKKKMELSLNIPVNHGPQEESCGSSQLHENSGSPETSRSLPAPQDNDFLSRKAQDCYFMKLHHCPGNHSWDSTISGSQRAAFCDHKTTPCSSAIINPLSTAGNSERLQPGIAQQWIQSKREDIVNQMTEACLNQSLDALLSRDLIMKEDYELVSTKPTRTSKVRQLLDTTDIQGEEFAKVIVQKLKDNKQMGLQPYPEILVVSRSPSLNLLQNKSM

With `CC(C)n1cnc2c(NCc3ccccc3)nc(NCCCO)nc21`, the residual activity in test [1] was 98% (inactive); in test [2] it was 95%; in test [3], 130%; in test [4], 88%; in test [5], 102%; in test [6], 83%. The residual activity was 69% in test [7], 51% in [8], 109% in test [9] and 100% in test [10].

In the case of `O=C(Nc1cccc(Nc2nccc(Nc3cccc(C(F)(F)F)c3)n2)c1)C1CC1`, the residual activity in test [1] was 73% (inactive); in test [2], 88%; in test [3], 103%; in test [4], 51%; in [5] it was 55%; in test [6], 12%. Also, the residual activity stood at 69% in [7], 71% in [8], 106% in test [9] and 127% in [10].

As to `Cn1nc2c3c(cccc31)C(=O)c1ccccc1-2`, the residual activity in test [1] was 100% (inactive); in test [2] it was 90%; in [3], 72%; in test [4] it was 86%; in test [5], 106%; in test [6], 76%. Moreover, the values for the residual activity in test [7], in test [8] and in test [10] were 89%, 89% and 97%, respectively.

For the compound `Nc1n[nH]c2nnc(-c3c(-c4ccccc4)nn4ccccc34)cc12`, the residual activity was 97% (inactive) in test [1]; 99% in test [2]; 92% in test [3]; 74% in test [4]; 95% in test [5]; 72% in test [6]. Besides, the residual activity is 88% in test [7], 78% in [8], 106% in test [9] and 105% in [10].

With `N#C/C(=C(\N)Sc1ccc(N)cc1)c1ccccc1C(F)(F)F`, the residual activity was 101% (inactive) in test [1]; 90% in [2]; 95% in [3]; 109% in test [4]; 100% in test [5]; 97% in test [6]. Besides, the residual activity in test [7] stood at 93%; in test [8], 98%; in test [9] it was 110%; in test [10], 103%.

Regarding `Nc1nc(Nc2ccc(S(N)(=O)=O)cc2)nn1C(=S)Nc1c(F)cccc1F`, the residual activity was 90% (inactive) in test [1]; 91% in test [2]; 44% in test [3]; 7% in test [4]; 4% in test [5]; 1% in test [6]. Further, the residual activity in test [7] is 16%; in test [8] it was 29%; in test [9] it was 6%; in test [10], 1%.

With `c1ccc(-c2n[nH]cc2-c2ccnc3ccccc23)nc1`, the residual activity in [1] is 99% (inactive); in test [2] it was 94%; in test [3], 96%; in test [4], 94%; in test [5] it was 109%; in test [6] it was 96%. Besides, the residual activity in [7] amounted to 29%; in [8], 16%; in test [10] it was 127%.

Consider `N#CC(C#N)=C(N)/C(C#N)=C/c1ccc(O)cc1`, for which the residual activity in [1] is 79% (inactive); in test [2], 27%; in test [3], 99%; in [4], 100%; in test [5], 129%; in test [6] it was 94%. In addition, the residual activity in test [8] was 64%.

With `O=C(O)c1ccc2c3c1cccc3c(=O)n1c3ccccc3nc21`, the residual activity in test [1] is 106% (inactive); in test [2], 98%; in test [3], 84%; in test [4], 68%; in test [5], 88%; in test [6], 42%. The residual activity in [7] is 96%; in test [8] it was 82%; in [9] it was 113%; in test [10] it was 80%.

As to `COc1ccc(C(=O)Nc2sc3c(c2C(N)=O)CCCC3)cc1OC`, the residual activity in test [1] was 90% (inactive); in test [2], 91%; in test [3] it was 80%; in [4], 95%; in test [5], 121%; in [6] it was 89%. Also, the residual activity in test [7] worked out at 79%; in [8], 71%; in test [9] it was 101%; in test [10], 119%.

Turning to `COc1cc2ncnc(Nc3ccc(O)c(Br)c3)c2cc1OC`, the residual activity in [1] is 92% (inactive); in test [2] it was 88%; in test [3], 90%; in [4], 66%; in test [5], 85%; in test [6] it was 42%. Moreover, the residual activity worked out at 20% in test [7], 8% in test [8], 116% in test [9] and 102% in test [10].

`CC(C)n1cnc2/c(=N/c3cccc(Cl)c3)nc(NCCO)[nH]c21`: the residual activity in test [1] was 93% (inactive); in test [2], 57%; in test [3] it was 82%; in [4] it was 65%; in [5], 56%; in test [6] it was 18%. The residual activity in test [7] worked out at 77%; in test [8], 68%; in [9], 113%; in [10], 82%.

In the case of `Nc1cccc(-c2cc3c(Oc4cccc(O)c4)ncnc3[nH]2)c1`, the residual activity in [1] was 99% (inactive); in test [2], 74%; in [3], 85%; in test [4] it was 70%; in test [5] it was 25%; in [6], 5%. The values for the residual activity in test [7], in [8] and in [10] were 18%, 11% and 97%, respectively.

With `Cc1nc(-c2ccccc2)c(-c2ccncc2)o1`, the residual activity in test [1] was 106% (inactive); in test [2] it was 96%; in [3] it was 86%; in [4], 85%; in test [5] it was 91%; in test [6], 79%. For the same compound, the residual activity in test [7] came out at 58%; in [8] it was 25%; in test [9] it was 124%; in test [10], 108%.

For `C[C@@H](N)[C@H]1CC[C@H](C(=O)Nc2ccncc2)CC1`, the residual activity is 108% (inactive) in [1]; 96% in test [2]; 72% in test [3]; 24% in [4]; 96% in test [7]; 77% in [9]. Further, the residual activity in test [10] stood at 31%.

Take `CCN(CC)C(=O)c1ccc(Nc2nc(OCC3CCCCC3)c3nc[nH]c3n2)cc1`: the residual activity is 101% (inactive) in test [1]; 101% in [3]; 23% in test [4]; 22% in [5]; 0% in test [6]; 74% in test [7]. Also, the residual activity in test [8] was 41%; in test [10], 23%.

Consider `CC#CC(=O)Nc1cc2c(Nc3ccc(F)c(Cl)c3)ncnc2cn1`, for which the residual activity in test [1] is 96% (inactive); in test [2], 82%; in test [3] it was 100%; in test [4] it was 93%; in [5], 120%; in test [7] it was 82%. Also, the residual activity in test [8] was found to be 60%; in [9], 99%; in test [10], 116%.

For `O=C1Nc2ccccc2/C1=C1/Nc2ccccc2/C1=N\OCCC(O)CO` (stereo unspecified), the residual activity in test [3] turned out to be 66%; in [4], 41%; in test [5], 7%; in test [6], 2%; in test [7] it was 58%; in [8], 50%. Besides, the figures for the residual activity in test [9] and in test [10] were 114% and 98%, respectively.
